Assay results reported in PMC7862700, “An all-to-all approach to the identification of sequence-specific readers for epigenetic DNA modifications on cytosine”.

Tests used:
Test in all cases: DAPPL (digital affinity profiling via proximity ligation, sequencing); 10 mM Tris-HCl pH 7.5, 50 mM NaCl, 1 mM DTT, 4% glycerol, room temperature, 30 min; GST-TFs on glutathione beads, 16-mer random dsDNA library, 0.1% formaldehyde crosslink after washing; high values mean tight binding
Settings in all cases: protein: recombinant; tags: N-terminal GST; dsDNA, one strand shown
FLI1 = biological target: T1, FLI1 (Homo sapiens, UniProt Q01543 1-452)
T1 sequence: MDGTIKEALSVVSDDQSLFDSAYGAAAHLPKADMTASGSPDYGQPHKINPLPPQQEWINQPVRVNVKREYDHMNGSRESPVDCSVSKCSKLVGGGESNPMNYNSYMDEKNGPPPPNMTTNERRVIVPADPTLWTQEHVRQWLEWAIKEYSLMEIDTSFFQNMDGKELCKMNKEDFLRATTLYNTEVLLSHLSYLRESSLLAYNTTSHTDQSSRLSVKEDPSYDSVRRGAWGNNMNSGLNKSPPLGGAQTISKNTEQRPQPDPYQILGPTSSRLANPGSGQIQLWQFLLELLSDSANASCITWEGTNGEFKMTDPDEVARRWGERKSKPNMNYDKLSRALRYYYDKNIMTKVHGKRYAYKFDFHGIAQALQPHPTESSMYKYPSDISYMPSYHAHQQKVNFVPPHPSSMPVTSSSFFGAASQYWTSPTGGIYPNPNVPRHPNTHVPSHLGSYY
Summary of the method: (§1)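 Sequencing on an Illumina NextSeq500 followed washing, crosslinking with 0.1% formaldehyde, proximity ligation (BsaI/T4 ligase, 1 h, 37 °C) and PCR amplification of pools that had been incubated for 30 min at room temperature with 200 nmole of a random double-stranded 16-mer DNA library in Tris/NaCl/DTT/glycerol buffer. Each pool held DNA-barcoded human transcription factors, expressed in yeast as GST fusions and captured on glutathione beads, plus a tag-only sample. Binding signal is a hexamer's read frequency for a factor divided by its frequency in the tag-only sample.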

ELK1 = biological target: T2, ELK1 (Homo sapiens, UniProt P19419 1-428)
T2 sequence: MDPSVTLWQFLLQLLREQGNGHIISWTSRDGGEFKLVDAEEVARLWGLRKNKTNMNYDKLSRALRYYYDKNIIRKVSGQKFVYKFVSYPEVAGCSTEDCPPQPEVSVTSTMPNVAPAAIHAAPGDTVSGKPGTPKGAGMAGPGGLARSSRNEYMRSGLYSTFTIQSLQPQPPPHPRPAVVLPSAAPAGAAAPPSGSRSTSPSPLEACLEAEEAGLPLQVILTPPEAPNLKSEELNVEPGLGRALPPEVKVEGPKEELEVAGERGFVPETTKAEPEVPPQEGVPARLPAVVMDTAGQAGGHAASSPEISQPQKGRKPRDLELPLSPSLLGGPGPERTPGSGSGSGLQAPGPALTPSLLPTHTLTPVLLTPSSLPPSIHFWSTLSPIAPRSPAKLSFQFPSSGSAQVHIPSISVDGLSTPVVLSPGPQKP
Summary of the method: as §1

GABPA = biological target: T3, GABPA (Homo sapiens, UniProt Q06546 1-454)
T3 sequence: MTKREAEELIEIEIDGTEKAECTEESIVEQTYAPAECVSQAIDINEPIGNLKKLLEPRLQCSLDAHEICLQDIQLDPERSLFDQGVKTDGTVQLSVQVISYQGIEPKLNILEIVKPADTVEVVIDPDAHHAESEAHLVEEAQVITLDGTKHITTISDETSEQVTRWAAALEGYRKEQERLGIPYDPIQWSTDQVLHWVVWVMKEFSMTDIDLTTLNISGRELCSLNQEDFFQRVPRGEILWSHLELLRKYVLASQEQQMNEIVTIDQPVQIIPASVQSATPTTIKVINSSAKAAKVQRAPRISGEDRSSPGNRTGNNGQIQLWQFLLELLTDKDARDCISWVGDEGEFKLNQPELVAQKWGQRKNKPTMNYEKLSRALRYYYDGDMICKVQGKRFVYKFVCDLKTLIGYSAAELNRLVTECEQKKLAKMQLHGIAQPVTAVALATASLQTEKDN
Summary of the method: as §1

ERG = biological target: T4, ERG (Homo sapiens, UniProt P11308 1-479)
T4 sequence: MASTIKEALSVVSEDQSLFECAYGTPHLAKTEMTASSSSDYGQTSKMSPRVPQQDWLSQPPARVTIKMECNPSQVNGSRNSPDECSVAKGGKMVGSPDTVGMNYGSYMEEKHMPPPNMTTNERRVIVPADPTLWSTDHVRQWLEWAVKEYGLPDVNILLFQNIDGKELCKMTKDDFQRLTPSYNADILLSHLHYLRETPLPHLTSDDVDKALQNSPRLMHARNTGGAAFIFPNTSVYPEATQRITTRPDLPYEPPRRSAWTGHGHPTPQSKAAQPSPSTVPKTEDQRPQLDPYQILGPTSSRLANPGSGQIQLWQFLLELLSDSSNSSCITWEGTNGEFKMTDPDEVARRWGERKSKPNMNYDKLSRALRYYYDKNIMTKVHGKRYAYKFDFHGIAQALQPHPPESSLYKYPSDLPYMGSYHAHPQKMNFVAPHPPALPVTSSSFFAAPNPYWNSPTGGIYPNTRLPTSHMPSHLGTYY
Summary of the method: as §1

ELF1 = ELF1 (Homo sapiens, UniProt P32519 1-619)
Summary of the method: as §1

EHF = biological target: T5, EHF (Homo sapiens, UniProt Q9NZC4 1-300)
T5 sequence: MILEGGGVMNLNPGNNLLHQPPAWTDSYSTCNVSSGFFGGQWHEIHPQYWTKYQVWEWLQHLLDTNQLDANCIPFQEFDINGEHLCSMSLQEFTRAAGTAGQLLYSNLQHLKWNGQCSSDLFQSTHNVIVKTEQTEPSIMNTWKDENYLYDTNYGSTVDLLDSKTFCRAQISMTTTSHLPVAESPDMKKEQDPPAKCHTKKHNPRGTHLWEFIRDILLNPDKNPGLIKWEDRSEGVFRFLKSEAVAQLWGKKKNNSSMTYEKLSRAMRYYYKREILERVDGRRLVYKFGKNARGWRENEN
Summary of the method: as §1

SPI1 = SPI1 (Homo sapiens, UniProt P17947 1-270)
Summary of the method: as §1

SPIB = SPIB (Homo sapiens, UniProt Q01892 1-262)
Summary of the method: as §1

ELK3 = biological target: T6, ELK3 (Homo sapiens, UniProt P41970 1-407)
T6 sequence: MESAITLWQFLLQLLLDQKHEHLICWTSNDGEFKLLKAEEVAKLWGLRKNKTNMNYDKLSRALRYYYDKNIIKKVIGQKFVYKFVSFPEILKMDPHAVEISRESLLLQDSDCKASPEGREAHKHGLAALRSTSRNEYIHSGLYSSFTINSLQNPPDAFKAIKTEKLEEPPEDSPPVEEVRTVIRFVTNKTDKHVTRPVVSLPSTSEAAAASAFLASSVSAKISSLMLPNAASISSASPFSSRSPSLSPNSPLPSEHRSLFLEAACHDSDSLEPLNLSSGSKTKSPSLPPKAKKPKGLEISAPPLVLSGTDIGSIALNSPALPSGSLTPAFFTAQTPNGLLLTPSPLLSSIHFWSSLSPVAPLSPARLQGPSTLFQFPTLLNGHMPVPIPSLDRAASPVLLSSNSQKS
Summary of the method: as §1

Chain of SPIB (Q01892 whole entry): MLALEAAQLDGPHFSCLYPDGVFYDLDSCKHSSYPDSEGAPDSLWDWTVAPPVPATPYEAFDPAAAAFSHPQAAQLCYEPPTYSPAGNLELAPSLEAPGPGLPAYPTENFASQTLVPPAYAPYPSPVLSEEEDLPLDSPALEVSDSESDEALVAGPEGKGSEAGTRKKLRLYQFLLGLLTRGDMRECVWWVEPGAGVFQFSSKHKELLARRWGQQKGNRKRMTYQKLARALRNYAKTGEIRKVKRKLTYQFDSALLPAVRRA
Chain of ELF1 (P32519 whole entry): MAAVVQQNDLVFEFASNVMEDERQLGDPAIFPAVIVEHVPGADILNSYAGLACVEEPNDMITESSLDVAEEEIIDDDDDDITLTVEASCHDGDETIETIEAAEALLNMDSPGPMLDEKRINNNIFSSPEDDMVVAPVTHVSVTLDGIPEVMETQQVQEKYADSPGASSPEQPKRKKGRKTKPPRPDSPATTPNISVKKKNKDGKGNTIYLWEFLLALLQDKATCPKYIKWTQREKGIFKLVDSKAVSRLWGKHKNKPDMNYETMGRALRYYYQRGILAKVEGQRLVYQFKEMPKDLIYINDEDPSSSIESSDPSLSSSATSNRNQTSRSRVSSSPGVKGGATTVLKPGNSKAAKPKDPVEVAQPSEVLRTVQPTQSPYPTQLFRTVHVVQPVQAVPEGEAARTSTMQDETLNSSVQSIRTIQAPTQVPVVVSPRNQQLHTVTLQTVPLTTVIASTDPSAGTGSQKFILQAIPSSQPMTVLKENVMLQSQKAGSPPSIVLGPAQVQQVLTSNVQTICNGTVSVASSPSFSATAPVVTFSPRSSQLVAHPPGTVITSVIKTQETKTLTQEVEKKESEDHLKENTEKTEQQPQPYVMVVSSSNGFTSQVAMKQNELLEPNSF

Row | Sequence | binding signal (FLI1) | binding signal (ELK1) | binding signal (GABPA) | binding signal (ERG) | binding signal (ELF1) | binding signal (EHF) | binding signal (SPI1) | binding signal (SPIB) | binding signal (ELK3)
1 | TCCCTA | 1.35 fold enrichment (6-mer frequency, TF over GST control) | 1.26 fold enrichment (6-mer frequency, TF over GST control) | 1.26 fold enrichment (6-mer frequency, TF over GST control) | 1.3 fold enrichment (6-mer frequency, TF over GST control) | 1.32 fold enrichment (6-mer frequency, TF over GST control) | 1.27 fold enrichment (6-mer frequency, TF over GST control) | 1.52 fold enrichment (6-mer frequency, TF over GST control) | 1.32 fold enrichment (6-mer frequency, TF over GST control) | 1.34 fold enrichment (6-mer frequency, TF over GST control)
2 | GTTCCT | 1.73 fold enrichment (6-mer frequency, TF over GST control) | 1.69 fold enrichment (6-mer frequency, TF over GST control) | 1.64 fold enrichment (6-mer frequency, TF over GST control) | 1.86 fold enrichment (6-mer frequency, TF over GST control) | 1.72 fold enrichment (6-mer frequency, TF over GST control) | 1.73 fold enrichment (6-mer frequency, TF over GST control) | 2.34 fold enrichment (6-mer frequency, TF over GST control) | 1.84 fold enrichment (6-mer frequency, TF over GST control) | 1.77 fold enrichment (6-mer frequency, TF over GST control)
3 | CTGTTA | 1.22 fold enrichment (6-mer frequency, TF over GST control) | 1.24 fold enrichment (6-mer frequency, TF over GST control) | 1.32 fold enrichment (6-mer frequency, TF over GST control) | 1.28 fold enrichment (6-mer frequency, TF over GST control) | 1.24 fold enrichment (6-mer frequency, TF over GST control) | 1.26 fold enrichment (6-mer frequency, TF over GST control) | 1.27 fold enrichment (6-mer frequency, TF over GST control) | 1.27 fold enrichment (6-mer frequency, TF over GST control) | 1.32 fold enrichment (6-mer frequency, TF over GST control)
4 | AAGCCT | 1.21 fold enrichment (6-mer frequency, TF over GST control) | 1.22 fold enrichment (6-mer frequency, TF over GST control) | 1.24 fold enrichment (6-mer frequency, TF over GST control) | 1.21 fold enrichment (6-mer frequency, TF over GST control) | 1.25 fold enrichment (6-mer frequency, TF over GST control) | 1.16 fold enrichment (6-mer frequency, TF over GST control) | 1.14 fold enrichment (6-mer frequency, TF over GST control) | 1.22 fold enrichment (6-mer frequency, TF over GST control) | 1.25 fold enrichment (6-mer frequency, TF over GST control)
5 | TTAACA | 1.18 fold enrichment (6-mer frequency, TF over GST control) | 1.13 fold enrichment (6-mer frequency, TF over GST control) | 1.15 fold enrichment (6-mer frequency, TF over GST control) | 1.15 fold enrichment (6-mer frequency, TF over GST control) | 1.17 fold enrichment (6-mer frequency, TF over GST control) | 1.13 fold enrichment (6-mer frequency, TF over GST control) | 1.15 fold enrichment (6-mer frequency, TF over GST control) | 1.14 fold enrichment (6-mer frequency, TF over GST control) | 1.19 fold enrichment (6-mer frequency, TF over GST control)
6 | TCCGGC | 2.29 fold enrichment (6-mer frequency, TF over GST control) | 2.4 fold enrichment (6-mer frequency, TF over GST control) | 2.12 fold enrichment (6-mer frequency, TF over GST control) | 2.58 fold enrichment (6-mer frequency, TF over GST control) | 2 fold enrichment (6-mer frequency, TF over GST control) | 2.18 fold enrichment (6-mer frequency, TF over GST control) | 2.19 fold enrichment (6-mer frequency, TF over GST control) | 2.42 fold enrichment (6-mer frequency, TF over GST control) | 2.45 fold enrichment (6-mer frequency, TF over GST control)
7 | GCTCTA | 1.17 fold enrichment (6-mer frequency, TF over GST control) | 1.09 fold enrichment (6-mer frequency, TF over GST control) | 1.11 fold enrichment (6-mer frequency, TF over GST control) | 1.24 fold enrichment (6-mer frequency, TF over GST control) | 1.13 fold enrichment (6-mer frequency, TF over GST control) | 1.23 fold enrichment (6-mer frequency, TF over GST control) | 1.04 fold enrichment (6-mer frequency, TF over GST control) | 1.09 fold enrichment (6-mer frequency, TF over GST control) | 1.09 fold enrichment (6-mer frequency, TF over GST control)
